DNA FID counter – compounds displacing fluorescent DNA intercalator, primary screen, artefact control for HCV NS3 helicase inhibitor project, biochemical, FID fluorescence. hit rate 0.17% among 290,000. DNA fluorescent intercalator displacement. inhibition, % at 7.9 µM. AID 1845, 2009; in the data active = inhibition above about 37%;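 also: 0% = vehicle and 100% = reference compound; higher means more ethidium bromide displaced from hairpin DNA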
PREPL inh – PREPL enzyme inhibitors, primary screen, biochemical, fluorescence polarization; Prolyl endopeptidase-like (Homo sapiens), Q4J6C6; hit rate 0.68% among 320,000; inhibition, % at 5.96 µM; recombinant PREPL, fluorescence polarization activity-based probe;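 also: 0% = enzyme with DMSO and 100% = wells lacking enzyme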
Target sequence (Q4J6C6 whole entry, looked up): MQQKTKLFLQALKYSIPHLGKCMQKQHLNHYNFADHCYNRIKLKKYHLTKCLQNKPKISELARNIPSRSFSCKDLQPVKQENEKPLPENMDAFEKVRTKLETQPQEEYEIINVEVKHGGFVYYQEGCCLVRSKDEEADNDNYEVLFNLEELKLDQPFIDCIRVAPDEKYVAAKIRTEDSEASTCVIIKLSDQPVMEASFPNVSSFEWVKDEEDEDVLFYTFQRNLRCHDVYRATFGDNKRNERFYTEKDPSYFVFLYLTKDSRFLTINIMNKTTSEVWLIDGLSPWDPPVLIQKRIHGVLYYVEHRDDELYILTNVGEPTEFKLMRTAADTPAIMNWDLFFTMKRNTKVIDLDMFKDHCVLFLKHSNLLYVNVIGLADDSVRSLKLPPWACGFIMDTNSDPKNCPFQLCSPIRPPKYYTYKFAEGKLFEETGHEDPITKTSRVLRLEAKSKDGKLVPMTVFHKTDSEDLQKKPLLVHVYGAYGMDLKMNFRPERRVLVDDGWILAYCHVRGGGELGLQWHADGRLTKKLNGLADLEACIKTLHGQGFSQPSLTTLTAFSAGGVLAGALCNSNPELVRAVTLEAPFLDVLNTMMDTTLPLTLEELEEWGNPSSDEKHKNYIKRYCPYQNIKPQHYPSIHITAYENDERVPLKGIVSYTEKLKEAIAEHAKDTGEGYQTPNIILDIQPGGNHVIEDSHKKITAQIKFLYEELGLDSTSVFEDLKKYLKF
TMEM16A act – TMEM16A chloride channel activators or potentiators, primary screen, cell-based, HTS; Anoctamin-1 (Mus musculus), Q8BHY3; HEK293 TMEM16A/YFP-H148Q/I152L, iodide quench fluorescence; stronger effect = lower value; B-score at 10 µM; hit rate 0.3% among 340,000;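 active = fluorescence-ratio B-score plate-corrected deviation score at least 3 library SD below zero, with starting fluorescence score within 5 deviations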;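 also: channel opened by trigger with iodide after compound preincubation; score built on the fluorescence ratio of max minus min over baseline; more negative score means more quench and so TMEM16A activation or potentiation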
TMEM16A inh – TMEM16A chloride channel inhibitors, primary screen, cell-based, HTS | Anoctamin-1 (Mus musculus), Q8BHY3 | HEK293 TMEM16A/YFP iodide influx fluorescence, ionomycin | normalized B-score (activity score, 25-100; higher = stronger inhibition) at 10 µM | hit rate 1.2% among 310,000 | AID 588511, 2011;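 active = ratio plate-corrected score three or more library SD toward inhibition, starting fluorescence score within five deviations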;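 also: score derived from kinetic fluorescence span divided by baseline fluorescence per well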
PP5 primary – PP5 phosphatase inhibitors, primary screen, biochemical, fluorescence | hit rate 0.18% among 320,000 | inhibition, % at 6.7 µM | Serine/threonine-protein phosphatase 5 (Homo sapiens), P53041 | purified PP5c, OMFP substrate fluorescence | AID 1987, 2009;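 active = inhibition above the campaign's mean inhibition across all tested compounds plus 3 SD, cut at about 9.5% in these data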;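 also: 0% = DMSO only and 100% = 100 µM cantharidin control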
PP1 counter – PP1-alpha phosphatase inhibitors, primary screen, counter-screen for PP5 inhibitor project, biochemical, fluorescence, OMFP substrate, single point; hit rate 0.9% among 320,000; purified PP1alpha; inhibition, % at 6.7 µM; Serine/threonine-protein phosphatase PP1-alpha catalytic subunit (Homo sapiens), P62136; AID 2235, 2010;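 active = inhibition above the mean inhibition of all tested compounds plus 3 SD, computed separately for each screening campaign, cut at about 15% in these data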
PREPL inh cf – human PREPL enzyme inhibitors, confirmation, biochemical, fluorescence polarization; AID 2803, 2010; shares compounds with PREPL inh; recombinant PREPL, fluorescence polarization activity probe; inhibition, % at 5.96 µM; hit rate 67% among 2,000;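 also: 0% = protein with DMSO and 100% = wells lacking protein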
Starred values were filed as active, the others as inactive; i = inactive; / = not tested or not shown. Shown are actives, neighbours in structure and some others; about 2.7% of the full set was active somewhere. Rule as the data show it, unless noted: active = inhibition above about 43%; inactive = the rest.

SMILES	DNA FID counter	PREPL inh	TMEM16A act	TMEM16A inh	PP5 primary	PP1 counter	PREPL inh cf
CN(Cc1ccco1)c1ncnc2ccc(-c3ccccc3Cl)cc12	/	45*	i	/	0	-1	20
Oc1cc(-c2ccncc2)cc2cccnc12	/	23	i	/	/	/	/
Cc1cc(NS(=O)(=O)c2ccc(NC(=O)COc3ccc(Cl)c(C)c3)cc2)no1	-31	/	i	/	/	/	/
CN1CCN(c2nc(-c3ccccc3)c3cc(Cl)ccc3n2)CC1	14	9	i	i	0	3	/
Cc1ccc(S(=O)(=O)N2CCC(C(=O)NCC(C)(C)N3CCOCC3)CC2)c(C)c1	/	16	i	/	4	3	/
CSc1nnnc2ccccc12	/	/	i	/	/	/	/
O=C(C1=C[C@@H](c2ccc(Br)cc2)C[C@@H](OCc2ccc(CO)cc2)O1)N1CCN(Cc2ccc3c(c2)OCO3)CC1	-15	45*	i	i	-2	6	59*
O=C(C1=C[C@@H](c2ccc(C(F)(F)F)cc2)C[C@@H](OCc2ccc(CO)cc2)O1)N1CCN(Cc2ccc3c(c2)OCO3)CC1	-15	64*	i	i	-2	2	58*
CCC(=O)c1ccc2c(c1)N(CCCN(C)C)c1ccccc1S2	/	64*	i	i	0	-8	55*
CCOC(=O)CSc1nc(-c2ccccn2)ncc1OC	-8	12	i	i	-1	6	/
NNC(=O)CCC(=O)Nc1ccccc1	-6	6	i	i	0	-5	/
Nc1nn(-c2ccccc2)c(N)c1N=Nc1ccccc1F	-4	54*	i	i	5	-4	56*
O=C(NCCc1c[nH]c2ccccc12)C(=O)NCC(c1cccnc1)N1CCN(c2ccccc2)CC1 (stereo not drawn)	-38	52*	i	i	3	1	46*
C(=Nc1ccc(Nc2ccccc2)cc1)c1ccc2ccccc2c1	11	95*	i	i	2	-1	16
Cc1ccc(OCc2nc(C#N)c(NCc3ccco3)o2)cc1	-15	-2	i	i	4	1	/
CCOc1ccc(Nc2c3ccccc3nc3ccccc23)cc1	31	56*	i	i	5	-2	60*
Cc1ccccc1-c1nc(CS(=O)(=O)CC(=O)NCCCN2CCOCC2)c(C)o1	9	4	i	i	2	2	/
O=C(C1=C[C@H](c2ccc(C(F)(F)F)cc2)C[C@H](OCc2ccc(CO)cc2)O1)N1CCN(Cc2ccc3c(c2)OCO3)CC1	-16	46*	i	i	3	7	44*
COC(=O)c1ccc(C)c(NS(=O)(=O)c2cn(C)nc2C)c1	-1	0	i	i	2	-7	/
Cc1cccc(OCC(=O)Nc2ccc(N3CCN(C(=O)c4ccccc4)CC3)cc2)c1C	-56	53*	i	i	2	4	54*
CCC[C@@H](CN1CCC[C@H]1CN1C(N)=NC[C@@H]1Cc1ccccc1)N1C[C@@H]([C@H](C)CC)N(CCc2ccc(Cl)c(Cl)c2)C1=N	/	43*	i	/	/	/	31
O=C(CSc1ccccc1F)Nc1ccc(N2CCOCC2)cc1	/	55*	i	/	2	5	52*
Cc1ccc(C)c(N2CCN(S(=O)(=O)c3ccc4c(c3)NC(=O)CS4)CC2)c1	-30	0	i	i	5	8	/
O=C(COC(=O)/C=C/c1ccc(Cl)cc1)Nc1cccc(S(=O)(=O)NC2=NCCCCC2)c1	/	44*	i	/	/	/	35

Source: PubChem
